# Unmarked numbers belong to inactive results. Results filed as inconclusive are left out. Where a call stands in place of a potency, no number is given. Calls of active or inactive are those of the source. Calls come from the whole dose curve; as a rule, active = well fitted curve in the direction sought with a large enough effect in the repeat runs; inconclusive = weak or mixed curves; inactive = no such curve, though single readings can be large; an effect the other way counts as inactive or inconclusive.
# Columns and labels:
# [1] = qHTS RealTime-Glo MT Cell Viability Assay in HEK293 cells - 16 hour (AID 1224872); note: nearly all actives have a fitted effect of over 50% in size; note: potency is the fitted concentration of half-maximal effect
# In short: (§1)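 Cells + reagent dispensed (600 cells/well, HEK293) → 5 h at 37 C/5% CO2 → 23 nL compound in DMSO pinned → 40 h at 37 C → luminescence read at 0, 8, 16, 24, 32, 40 h.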
# [2] = qHTS RealTime-Glo MT Cell Viability Assay in HepG2 cells - 8 hour (AID 1224873); note: nearly all actives have a fitted effect of over 55% in size; note: potency is the fitted concentration of half-maximal effect
# In short: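 HepG2 cells mixed with RealTime-Glo MT reagents (NanoLuc plus cell-permeant prosubstrate) were seeded at 600 cells/well, incubated 5 h at 37 C/5% CO2, then pinned with compounds in DMSO; nonlytic luminescence tracked viability during 40 h treatment.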
# [3] = qHTS RealTime-Glo MT Cell Viability Assay in HEK293 cells - 40 hour (AID 1224874); settings: RealTime-Glo luminescence; max response: hits give low values; note: nearly all actives have a fitted effect of over 50% in size; note: potency is the fitted concentration of half-maximal effect
# In short: (§2)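 Luminescence readout at each listed time point; HEK293, 600 cells/well, RealTime-Glo MT reagent added with cells; compounds pinned (23 nL in DMSO) after 5 h at 37 C; continuous culture at 37 C.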
# [4] = A CellTox Green Cytotoxicity Assay to monitor cytotoxicity in HEK293 cells - 24 hour (AID 1224875); note: series mostly up to about 77 µM; nearly all actives have a fitted effect of over 45% in size
# In short: (§3)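 Read-out: fluorescence of a cell-impermeant cyanine dye staining DNA of dead cells, proportional to cytotoxicity. HEK293, 600 cells/well with reagent, compound (23 nL DMSO) added after 5 h; reads at 0, 8, 16, 24, 32, 40 h.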
# [5] = A CellTox Green Cytotoxicity Assay to monitor cytotoxicity in HepG2 cells - 16 hour (AID 1224876); note: nearly all actives have a fitted effect of over 45% in size; note: potency is the fitted concentration of half-maximal effect
# In short: (§4)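 HepG2, 600 cells/well premixed w/ CellTox Green; 5 h settle, 37 C/5% CO2; pintool cpd add (DMSO); 37 C, 40 h; fluorescence read at 0, 8, 16, 24, 32, 40 h.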
# [6] = A CellTox Green Cytotoxicity Assay to monitor cytotoxicity in HepG2 cells - 24 hour (AID 1224878); note: nearly all actives have a fitted effect of over 45% in size; note: potency is the fitted concentration of half-maximal effect
# In short: as §4
# [7] = qHTS RealTime-Glo MT Cell Viability Assay in HEK293 cells - 0 hour (AID 1224880); note: top concentration of the series differs between compounds; nearly all actives have a fitted effect of over 45% in size
# In short: as §2
# [8] = A CellTox Green Cytotoxicity Assay to monitor cytotoxicity in HEK293 cells - 32 hour (AID 1224881); note: nearly all actives have a fitted effect of over 40% in size; note: potency is the fitted concentration of half-maximal effect
# In short: as §3
# [9] = A CellTox Green Cytotoxicity Assay to monitor cytotoxicity in HepG2 cells - 0 hour (AID 1224882); note: nearly all actives have a fitted effect of over 35% in size
# In short: as §4
# [10] = A CellTox Green Cytotoxicity Assay to monitor cytotoxicity in HepG2 cells - 32 hour (AID 1224883); note: nearly all actives have a fitted effect of over 50% in size; note: potency is the fitted concentration of half-maximal effect
# In short: as §4
# [11] = A CellTox Green Cytotoxicity Assay to monitor cytotoxicity in HEK293 cells - 8 hour (AID 1224884); note: nearly all actives have a fitted effect of over 35% in size; note: potency is the fitted concentration of half-maximal effect
# In short: as §3
# [12] = qHTS RealTime-Glo MT Cell Viability Assay in HepG2 cells - 16 hour (AID 1224885); note: nearly all actives have a fitted effect of over 50% in size; note: potency is the fitted concentration of half-maximal effect
# In short: (§5)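 Real-time, nonlytic viability: 600 HepG2 cells/well mixed with NanoLuc enzyme plus prosubstrate; 5 h settle, compound (DMSO) added by pintool; luminescence monitored over 40 h at 37 C.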
# [13] = qHTS RealTime-Glo MT Cell Viability Assay in HEK293 cells - 24 hour (AID 1224886); note: nearly all actives have a fitted effect of over 50% in size; note: potency is the fitted concentration of half-maximal effect
# In short: as §1
# [14] = qHTS RealTime-Glo MT Cell Viability Assay in HEK293 cells - 8 hour (AID 1224887); note: nearly all actives have a fitted effect of over 50% in size; note: potency is the fitted concentration of half-maximal effect
# In short: as §2
# [15] = A CellTox Green Cytotoxicity Assay to monitor cytotoxicity in HEK293 cells - 16 hour (AID 1224888); note: nearly all actives have a fitted effect of over 35% in size
# In short: as §3
# [16] = qHTS RealTime-Glo MT Cell Viability Assay in HepG2 cells - 0 hour (AID 1224889); note: nearly all actives have a fitted effect of over 50% in size
# In short: as §5
# [17] = qHTS assay to identify small molecule antagonists of the estrogen receptor alpha (ER-alpha) signaling pathway using the BG1 cell line in the presence of 0.1 nM 17-beta-estradiol - cell viability counter screen (AID 1259241); note: nearly all actives have a fitted effect of over 40% in size; note: potency is the fitted concentration of half-maximal effect
# In short: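 Viability in VM7Luc4E2 cells after 22 hr compound exposure under 0.1 nM 17beta-estradiol stimulation, by CellTiter-Fluor.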
# [18] = A CellTox Green Cytotoxicity Assay to monitor cytotoxicity in HepG2 cells - 8 hour (AID 1224890); note: nearly all actives have a fitted effect of over 45% in size; note: potency is the fitted concentration of half-maximal effect
# In short: as §4
# [19] = A CellTox Green Cytotoxicity Assay to monitor cytotoxicity in HepG2 cells - 40 hour (AID 1224879); note: nearly all actives have a fitted effect of over 40% in size; note: potency is the fitted concentration of half-maximal effect
# In short: as §4
# [20] = qHTS RealTime-Glo MT Cell Viability Assay in HepG2 cells - 32 hour (AID 1224877); note: nearly all actives have a fitted effect of over 55% in size; note: potency is the fitted concentration of half-maximal effect
# In short: as §5
compound,measurement,setting,value
CN(C)CCc1c[nH]c2ccc(O)cc12,Potency,[1],inactive
same,Potency,[2],inactive
same,max response,[3],2.26%
same,Potency,[4],inactive
same,Potency,[5],inactive
same,Potency,[6],inactive
same,Potency,[7],inactive
same,Potency,[8],inactive
same,Potency,[9],inactive
same,Potency,[10],inactive
same,Potency,[11],inactive
same,Potency,[12],inactive
same,Potency,[13],inactive
same,Potency,[14],inactive
same,Potency,[15],inactive
same,Potency,[16],inactive
same,Potency,[17],inactive
O=[N+]([O-])c1cc(Cl)ccc1Cl,Potency,[1],inactive
same,Potency,[2],inactive
same,max response,[3],-0.799%
same,Potency,[4],inactive
same,Potency,[5],inactive
same,Potency,[6],inactive
same,Potency,[9],inactive
same,Potency,[10],inactive
same,Potency,[11],inactive
same,Potency,[12],inactive
same,Potency,[13],inactive
same,Potency,[14],inactive
same,Potency,[15],inactive
same,Potency,[16],inactive
same,Potency,[18],inactive
same,Potency,[17],inactive
Oc1ccc2ccc3cccc4ccc1c2c34,Potency,[1],15.5 µM (active)
same,Potency,[2],43.6 µM (active)
same,Potency,[3],13.8 µM (active)
same,Potency,[19],54.9 µM (active)
same,Potency,[10],54.9 µM (active)
same,Potency,[12],49 µM (active)
same,Potency,[13],15.5 µM (active)
same,Potency,[14],13.8 µM (active)
same,Potency,[16],inactive
same,Potency,[17],inactive
BrCBr,Potency,[1],inactive
same,Potency,[2],inactive
same,max response,[3],10.5%
same,Potency,[4],inactive
same,Potency,[5],inactive
same,Potency,[6],inactive
same,Potency,[19],inactive
same,Potency,[7],inactive
same,Potency,[8],inactive
same,Potency,[10],inactive
same,Potency,[11],inactive
same,Potency,[12],inactive
same,Potency,[13],inactive
same,Potency,[14],inactive
same,Potency,[15],inactive
same,Potency,[16],inactive
same,Potency,[17],inactive
Nc1c(Oc2ccccc2)cc(O)c2c1C(=O)c1ccccc1C2=O,Potency,[1],10.7 µM (active)
same,Potency,[2],inactive
same,Potency,[4],inactive
same,Potency,[5],inactive
same,Potency,[20],inactive
same,Potency,[6],inactive
same,Potency,[19],inactive
same,Potency,[7],inactive
same,Potency,[8],inactive
same,Potency,[9],inactive
same,Potency,[10],inactive
same,Potency,[11],inactive
same,Potency,[12],inactive
same,Potency,[13],21.3 µM (active)
same,Potency,[14],10.7 µM (active)
same,Potency,[15],inactive
same,Potency,[16],inactive
same,Potency,[18],inactive
CC1CCC(C(C)C)C(OC(=O)c2ccccc2N)C1 (configuration not stated),Potency,[1],34.2 µM (active)
same,Potency,[2],inactive
same,Potency,[3],34.2 µM (active)
same,Potency,[5],inactive
same,Potency,[20],inactive
same,Potency,[7],inactive
same,Potency,[8],38.4 µM (active)
same,Potency,[11],48.3 µM (active)
same,Potency,[12],inactive
same,Potency,[13],34.2 µM (active)
same,Potency,[14],34.2 µM (active)
same,Potency,[18],inactive
same,Potency,[17],inactive
CC1(C)CN=C(NN=C(/C=C/c2ccc(C(F)(F)F)cc2)/C=C/c2ccc(C(F)(F)F)cc2)NC1,Potency,[1],49 µM (active)
same,Potency,[2],24.5 µM (active)
same,Potency,[3],38.9 µM (active)
same,Potency,[5],24.5 µM (active)
same,Potency,[20],17.4 µM (active)
same,Potency,[6],19.5 µM (active)
same,Potency,[19],15.5 µM (active)
same,Potency,[7],inactive
same,Potency,[8],54.9 µM (active)
same,Potency,[9],inactive
same,Potency,[10],17.4 µM (active)
same,Potency,[12],19.5 µM (active)
same,Potency,[13],43.6 µM (active)
same,Potency,[16],inactive
same,Potency,[18],34.7 µM (active)
same,Potency,[17],61.1 µM (active)
CCOP(=S)(OCC)OC(Cl)C(Cl)(Cl)Cl (configuration not stated),Potency,[1],inactive
same,Potency,[2],inactive
same,max response,[3],-10.7%
same,Potency,[5],inactive
same,Potency,[6],inactive
same,Potency,[7],inactive
same,Potency,[9],inactive
same,Potency,[10],inactive
same,Potency,[11],inactive
same,Potency,[12],inactive
same,Potency,[13],inactive
same,Potency,[14],inactive
same,Potency,[15],inactive
same,Potency,[16],inactive
same,Potency,[18],inactive
same,Potency,[17],inactive
CC(=O)OC1(c2ccccc2)CCN(CCc2ccccc2)CC1,Potency,[1],25.1 µM (active)
same,Potency,[2],inactive
same,Potency,[3],28.2 µM (active)
same,Potency,[4],inactive
same,Potency,[5],inactive
same,Potency,[6],inactive
same,Potency,[7],inactive
same,Potency,[8],inactive
same,Potency,[9],inactive
same,Potency,[11],inactive
same,Potency,[12],inactive
same,Potency,[13],28.2 µM (active)
same,Potency,[16],inactive
same,Potency,[18],inactive
CC(=O)/C=C/c1ccc2c(c1)OCO2,Potency,[1],inactive
same,Potency,[2],inactive
same,max response,[3],-11.6%
same,Potency,[4],inactive
same,Potency,[5],inactive
same,Potency,[19],49.2 µM (active)
same,Potency,[7],inactive
same,Potency,[8],inactive
same,Potency,[9],inactive
same,Potency,[11],inactive
same,Potency,[12],inactive
same,Potency,[13],inactive
same,Potency,[15],inactive
same,Potency,[16],inactive
same,Potency,[18],inactive
same,Potency,[17],inactive
Oc1c(Cl)c(Cl)cc(Cl)c1Cl,Potency,[1],47.6 µM (active)
same,Potency,[2],inactive
same,Potency,[3],47.6 µM (active)
same,Potency,[5],inactive
same,Potency,[20],inactive
same,Potency,[6],inactive
same,Potency,[19],inactive
same,Potency,[7],inactive
same,Potency,[9],inactive
same,Potency,[10],inactive
same,Potency,[11],inactive
same,Potency,[12],inactive
same,Potency,[13],47.6 µM (active)
same,Potency,[16],inactive
same,Potency,[17],inactive
CCc1cc(C)cc(CC)c1-c1c(OC(=O)C(C)(C)C)n2n(c1=O)CCOCC2,Potency,[1],inactive
same,Potency,[2],inactive
same,max response,[3],-25.1%
same,Potency,[4],inactive
same,Potency,[5],inactive
same,Potency,[6],inactive
same,Potency,[19],inactive
same,Potency,[7],inactive
same,Potency,[8],inactive
same,Potency,[9],inactive
same,Potency,[10],inactive
same,Potency,[12],inactive
same,Potency,[13],inactive
same,Potency,[14],inactive
same,Potency,[15],inactive
same,Potency,[16],inactive
same,Potency,[18],inactive
CC(C)(c1ccc(O)c(-c2ccccc2)c1)c1ccc(O)c(-c2ccccc2)c1,Potency,[1],21.9 µM (active)
same,Potency,[2],49 µM (active)
same,Potency,[3],19.5 µM (active)
same,Potency,[6],49 µM (active)
same,Potency,[19],49 µM (active)
same,Potency,[7],inactive
same,Potency,[10],49 µM (active)
same,Potency,[12],49 µM (active)
same,Potency,[13],21.9 µM (active)
same,Potency,[14],21.9 µM (active)
same,Potency,[16],inactive
Clc1ccc(Oc2ccccc2)cc1,Potency,[1],inactive
same,Potency,[2],inactive
same,max response,[3],-29.2%
same,Potency,[5],inactive
same,Potency,[20],inactive
same,Potency,[6],inactive
same,Potency,[19],inactive
same,Potency,[7],inactive
same,Potency,[9],inactive
same,Potency,[10],inactive
same,Potency,[12],inactive
same,Potency,[14],inactive
same,Potency,[15],inactive
same,Potency,[16],inactive
same,Potency,[18],inactive
same,Potency,[17],inactive
O=C(CCl)C(Cl)Cl,Potency,[1],17.5 µM (active)
same,Potency,[2],inactive
same,Potency,[3],17.5 µM (active)
same,Potency,[5],inactive
same,Potency,[7],inactive
same,Potency,[8],27.8 µM (active)
same,Potency,[9],inactive
same,Potency,[10],55.5 µM (active)
same,Potency,[11],inactive
same,Potency,[12],inactive
same,Potency,[13],17.5 µM (active)
same,Potency,[15],inactive
same,Potency,[16],inactive
same,Potency,[18],inactive
same,Potency,[17],inactive

# From PubChem BioAssay (Tox21)
